# Experimental data from PubChem BioAssay (NCATS).
# Inconclusive results are not listed. A call without a number means that no potency is given here. The source made the active and inactive calls. Calls follow the shape of the dose curve; as a rule, active = well fitted curve in the direction sought with a large enough effect; inconclusive = small, poorly fitted or top-dose-only effect, or another doubt; inactive = no such curve, though single readings can be large; an effect the other way counts as inactive or inconclusive.
# How the values were obtained:
# [1] = biological target: Dual specificity protein kinase CLK4 (Homo sapiens) (UniProt Q9HAZ1); assay: qHTS Assay for Inhibitors of CDC-like Kinase 4 (ADP-Glo Assay) (AID 1771); also: nearly all actives have a fitted effect of over 70% in size
# Chain of Dual specificity protein kinase CLK4 (Homo sapiens) (Q9HAZ1 whole entry, looked up): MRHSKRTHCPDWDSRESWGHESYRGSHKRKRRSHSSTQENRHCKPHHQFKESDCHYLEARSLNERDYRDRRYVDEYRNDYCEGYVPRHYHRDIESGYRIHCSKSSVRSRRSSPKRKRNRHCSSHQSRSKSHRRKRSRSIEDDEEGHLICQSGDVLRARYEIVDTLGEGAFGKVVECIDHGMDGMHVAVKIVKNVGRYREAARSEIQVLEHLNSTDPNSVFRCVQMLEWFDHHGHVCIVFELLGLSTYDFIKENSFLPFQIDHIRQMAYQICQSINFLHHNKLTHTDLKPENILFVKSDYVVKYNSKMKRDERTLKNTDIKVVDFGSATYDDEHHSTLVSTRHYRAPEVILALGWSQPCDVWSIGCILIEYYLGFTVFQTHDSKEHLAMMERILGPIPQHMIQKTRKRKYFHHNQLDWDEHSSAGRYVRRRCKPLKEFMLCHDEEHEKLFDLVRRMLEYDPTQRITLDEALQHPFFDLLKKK
# In short: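 Luminescence from ADP-Glo reports ADP produced by 25 nM Clk4 acting on 100 uM RS repeat peptide with 1 uM ATP over 1 hr at room temperature; residual ATP is depleted before ADP is converted to ATP for detection.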
# [2] = biological target: Nuclear receptor subfamily 1 group I member 3 (Homo sapiens) (UniProt Q14994); assay: Primary qHTS for antagonist of constitutive androstane receptor (CAR) against the NCATS DSHEA and TCM libraries (AID 1794836);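 also: HepG2 cells stably expressing hCAR with CYP2B6 luciferase reporter stimulated by CITCO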
# Chain of Nuclear receptor subfamily 1 group I member 3 (Homo sapiens) (Q14994 whole entry, looked up): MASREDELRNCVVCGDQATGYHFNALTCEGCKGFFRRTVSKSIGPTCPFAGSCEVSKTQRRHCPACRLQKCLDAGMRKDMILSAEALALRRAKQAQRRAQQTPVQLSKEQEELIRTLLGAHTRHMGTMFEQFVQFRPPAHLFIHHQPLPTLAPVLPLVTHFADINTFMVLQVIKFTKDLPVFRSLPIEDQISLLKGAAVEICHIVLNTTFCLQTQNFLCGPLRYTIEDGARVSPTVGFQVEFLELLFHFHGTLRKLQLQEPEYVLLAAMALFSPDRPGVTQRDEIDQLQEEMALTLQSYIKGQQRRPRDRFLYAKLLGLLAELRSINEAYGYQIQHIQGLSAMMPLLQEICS
# In short: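 HepG2-CYP2B6-hCAR cells, attached 5 h, given compounds plus CITCO agonist […], incubated 24 h at 37 C. Luciferase luminescence read, multiplexed with CellTiter-Fluor viability (Ex/Em 405/540 nm).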
# [3] = Validation screen for small molecules that induce DNA re-replication in SW480 colon adenocarcinoma cells (AID 504364)
# In short: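 250 cells/well; compound pinned in; 48 hr, 37 C, 5% CO2; Hoechst added, 40 min; nuclear fluorescence imaged, 405 ex / 500-530 em; re-replication scored as increase in high-intensity nuclei.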
# [4] = Cell Viability - LYMP2-011 (AID 969); also: nearly all actives have a fitted effect of over 60% in size
# In short: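 2500 cells/well, 5 hr 37 C; compound added, 24 hr 37 C; CellTiter-Glo 30 min RT; luminescence. qHTS concentration-response, Hill-equation AC50. Tetraoctylammonium bromide positive control.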
# [5] = biological target: Nuclear receptor subfamily 1 group I member 3 (Homo sapiens) (UniProt Q14994); assay: Primary qHTS for agonist of constitutive androstane receptor (CAR) against the NCATS DSHEA and TCM libraries (AID 1794839); conditions: Potency: CAR antagonist co-added at 0.75 µM unless noted;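 also: HepG2 cells expressing human CAR with a CYP2B6 reporter plus PK11195 antagonist; luciferase reporter luminescence read with ONE-Glo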
# In short: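 Concentration–response screen in HepG2-CYP2B6-hCAR cells under 0.75 µM PK11195; 24 h exposure; luminescent reporter signal with multiplexed fluorescent viability.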
# [6] = biological target: Cytochrome P450 3A4 (Homo sapiens) (UniProt P08684); assay: qHTS for inhibitors of CYP3A4 against the NCATS DSHEA and TCM libraries (AID 1919971);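 also: inhibition lowers luminescence from luciferin made by CYP3A4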
# Chain of Cytochrome P450 3A4 (Homo sapiens) (P08684 whole entry, looked up, canonical isoform): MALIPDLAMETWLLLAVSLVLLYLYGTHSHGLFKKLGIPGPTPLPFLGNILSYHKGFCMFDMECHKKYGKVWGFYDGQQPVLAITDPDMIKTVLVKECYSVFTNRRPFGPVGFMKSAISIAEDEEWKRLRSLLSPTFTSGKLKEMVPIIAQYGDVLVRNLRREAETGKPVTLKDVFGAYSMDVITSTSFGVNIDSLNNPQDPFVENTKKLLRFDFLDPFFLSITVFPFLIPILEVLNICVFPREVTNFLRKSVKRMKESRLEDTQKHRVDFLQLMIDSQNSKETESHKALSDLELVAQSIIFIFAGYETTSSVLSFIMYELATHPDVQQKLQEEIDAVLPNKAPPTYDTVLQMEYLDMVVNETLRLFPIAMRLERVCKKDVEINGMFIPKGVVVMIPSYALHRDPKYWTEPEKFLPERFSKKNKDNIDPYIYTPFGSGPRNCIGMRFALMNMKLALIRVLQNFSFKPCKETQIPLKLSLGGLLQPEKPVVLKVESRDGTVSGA
# In short: (§1)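 Read-out is luminescence after P450-Glo detection (30 min, RT). Before that: 15 min compound–enzyme preincubation, then 30-45 min reaction with 1x NADPH regeneration solution, substrate concentration isoform-specific.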
# [7] = biological target: Cytochrome P450 2C19 (Homo sapiens) (UniProt P33261); assay: qHTS for inhibitors of CYP2C19 against the NCATS DSHEA and TCM libraries (AID 1919974);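 also: luminescence from luciferin released by CYP2C19 oxidation of a pro-luciferin substrate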
# Chain of Cytochrome P450 2C19 (Homo sapiens) (P33261 whole entry, looked up): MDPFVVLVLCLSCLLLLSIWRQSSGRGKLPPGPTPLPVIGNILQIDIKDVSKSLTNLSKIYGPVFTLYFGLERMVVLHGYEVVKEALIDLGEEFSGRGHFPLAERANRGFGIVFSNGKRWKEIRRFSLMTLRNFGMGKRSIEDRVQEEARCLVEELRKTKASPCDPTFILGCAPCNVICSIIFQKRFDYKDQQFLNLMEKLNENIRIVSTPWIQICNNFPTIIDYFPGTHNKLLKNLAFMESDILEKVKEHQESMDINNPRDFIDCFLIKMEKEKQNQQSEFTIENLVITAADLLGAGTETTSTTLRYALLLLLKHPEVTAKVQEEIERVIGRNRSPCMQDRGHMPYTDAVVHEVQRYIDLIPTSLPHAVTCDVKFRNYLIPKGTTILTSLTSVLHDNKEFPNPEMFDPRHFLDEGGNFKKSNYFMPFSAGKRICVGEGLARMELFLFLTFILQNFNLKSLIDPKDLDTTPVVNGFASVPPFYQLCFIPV
# In short: as §1
# [8] = biological target: Nuclear receptor subfamily 1 group I member 2 (Homo sapiens) (UniProt O75469); assay: Dual reporter qHTS for agonist of Pregnane X Receptor (hPXR) against the NCATS DSHEA and TCM libraries: Luminescence readout (AID 1920059)
# Chain of Nuclear receptor subfamily 1 group I member 2 (Homo sapiens) (O75469 whole entry, looked up): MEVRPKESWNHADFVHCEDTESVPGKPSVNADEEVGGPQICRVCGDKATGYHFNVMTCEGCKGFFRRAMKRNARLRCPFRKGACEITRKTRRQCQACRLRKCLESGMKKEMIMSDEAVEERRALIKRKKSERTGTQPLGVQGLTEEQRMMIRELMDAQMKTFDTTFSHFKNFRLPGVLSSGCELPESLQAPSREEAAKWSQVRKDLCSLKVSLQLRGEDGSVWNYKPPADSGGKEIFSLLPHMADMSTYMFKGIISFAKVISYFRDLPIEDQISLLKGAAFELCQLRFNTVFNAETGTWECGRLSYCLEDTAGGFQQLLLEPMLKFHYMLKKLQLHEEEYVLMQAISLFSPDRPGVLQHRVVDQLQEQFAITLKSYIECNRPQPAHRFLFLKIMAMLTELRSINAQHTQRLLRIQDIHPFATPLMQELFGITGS
# In short: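 hPXR-Luc HepG2 cells, 2000/well in 5% charcoal-stripped FBS medium, attached 5 h, then exposed 24 h at 37C to compounds. Viability by CellTiter-Fluor, then luciferase luminescence with ONE-Glo.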
# [9] = biological target: Muscarinic acetylcholine receptor M1 (Rattus norvegicus) (UniProt P08482); assay: qHTS Assay for Antagonists of Acetylcholine Muscarinic M1 Receptor: Kinetic Measurement of Intracellular Calcium Response (AID 943); also: potency is read from the fitted curve at half-maximal effect; nearly all actives have a fitted effect of over 75% in size
# Chain of Muscarinic acetylcholine receptor M1 (Rattus norvegicus) (P08482 whole entry, looked up): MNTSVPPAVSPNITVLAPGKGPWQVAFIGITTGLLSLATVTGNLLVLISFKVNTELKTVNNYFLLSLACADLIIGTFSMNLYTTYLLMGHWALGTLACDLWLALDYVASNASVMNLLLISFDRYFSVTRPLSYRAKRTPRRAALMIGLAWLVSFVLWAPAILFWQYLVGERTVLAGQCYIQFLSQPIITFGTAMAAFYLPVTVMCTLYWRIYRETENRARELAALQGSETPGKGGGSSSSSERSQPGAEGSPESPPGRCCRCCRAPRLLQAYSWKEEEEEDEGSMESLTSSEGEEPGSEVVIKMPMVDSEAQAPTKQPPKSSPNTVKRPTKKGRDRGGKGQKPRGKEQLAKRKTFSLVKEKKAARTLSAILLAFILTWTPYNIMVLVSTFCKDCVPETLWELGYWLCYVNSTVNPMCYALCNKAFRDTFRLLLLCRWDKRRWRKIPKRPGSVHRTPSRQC
# In short: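 Rat M1-CHO cells, 2000/well, overnight → Fluo-4 no-wash dye with probenecid, 1 h 37C → compound 10 min, room temp → basal read 6 s → carbachol EC80 (100 nM) → 4 min kinetic read; peak/basal.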
# [10] = biological target: Muscarinic acetylcholine receptor M1 (Rattus norvegicus) (UniProt P08482); assay: qHTS Assay for Antagonists of Acetylcholine Muscarinic M1 Receptor: Measurement of IP-One Response (AID 944); also: potency is read from the fitted curve at half-maximal effect; nearly all actives have a fitted effect of over 75% in size
# In short: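 M1-CHO (rat), 2000 cells/well, overnight recovery; cpd 10 min; carbachol EC80 (200 nM), 30 min, HEPES buffer + 50 mM LiCl pH 7.4; IP-One HTRF, Ex 337, Em 620/665 nm.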
# [11] = Cellular Toxicity (caspase-3) Hek293 (AID 664);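 also: cells exposed to compound for 16 h at 37 °C before readout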
# In short: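 Cells plated, 5 hr at 37 °C; compounds added; 16 hr at 37 °C; Caspase-Glo 3/7 reagent, 20 min RT; luminescence read. Activation expressed relative to DMSO and 100 uM tamoxifen, AC50 by Hill model.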
# CP192 = assay: qHTS profiling for inhibitors of Plasmodium falciparum proliferation (AID 504749); also: nearly all actives have a fitted effect of over 60% in size; conditions: P. falciparum in erythrocytes, SYBR Green DNA, 72 h; series mostly up to 28.7 µM
# In short: (§2)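 P. falciparum-infected erythrocytes (0.3% parasitemia, 2.5% hematocrit) incubated with compound 72 h at 37 C, 5% CO2. Parasite DNA detected by SYBR Green after lysis, overnight at room temperature; normalised to 0.29 uM artemisinin and DMSO.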
# CP194 = assay: as above; conditions: P. falciparum in erythrocytes, SYBR Green DNA, 72 h; series mostly up to 28.7 µM
# In short: as §2
# CP201 = assay: as above; conditions: P. falciparum in erythrocytes, SYBR Green DNA, 72 h; series mostly up to 28.7 µM
# In short: as §2
# CP203 = assay: as above; conditions: P. falciparum in erythrocytes, SYBR Green DNA, 72 h; series mostly up to 28.7 µM
# In short: as §2
# CP266 = assay: as above; conditions: P. falciparum in erythrocytes, SYBR Green DNA, 72 h; series mostly up to 12.8 µM
# In short: as §2
# CP268 = assay: as above; conditions: P. falciparum in erythrocytes, SYBR Green DNA, 72 h; series mostly up to 28.7 µM
# In short: as §2
# CP305 = assay: as above; conditions: P. falciparum in erythrocytes, SYBR Green DNA, 72 h; series mostly up to 28.7 µM
# In short: as §2
# DIV30 = assay: as above; conditions: P. falciparum in erythrocytes, SYBR Green DNA, 72 h; series mostly up to 28.7 µM
# In short: as §2
# GB4 = assay: as above; conditions: P. falciparum in erythrocytes, SYBR Green DNA, 72 h; series mostly up to 28.7 µM
# In short: as §2
smiles,measurement,setting,value
CN1CCN(c2ncc3ncc(=O)n(C)c3n2)CC1,outcome,[1],inactive
COc1cc2c(cc1O)CC1c3c(cc(O)c(OC)c3-2)CCN1C (stereo not given),Potency,[2],inactive
C[C@]12CC[C@H](O)CC1=CCC1C2CC[C@]2(C)C(=O)CC[C@@H]12 (stereo not given in full),outcome,[3],inactive
C=CCc1ccc2c(c1)OCO2,Potency,[4],inactive
same,Potency,[5],inactive
same,Potency,[6],inactive
same,Potency,[7],inactive
same,Potency,[8],inactive
O=C(OC1CCN(CCCl)CC1)C(c1ccccc1)c1ccccc1,Potency,[9],112 nM (active)
same,Potency,[10],562 nM (active)
CCOCN(C(=O)CCl)c1c(C)cccc1CC,outcome,[11],inactive
C[N+]1([O-])[C@@H]2CC(OC(=O)[C@@H](CO)c3ccccc3)C[C@@H]1[C@H]1O[C@H]12 (stereo not given in full),Potency,CP192,inactive
same,Potency,CP194,inactive
same,Potency,CP201,inactive
same,Potency,CP203,inactive
same,Potency,CP266,inactive
same,Potency,CP268,inactive
same,Potency,CP305,inactive
same,Potency,DIV30,inactive
same,Potency,GB4,inactive
